# Experimental data from PubChem BioAssay (NCI).
# This is part of a sample that, as a whole, favours compounds with a hit. Of some 79,000 tested, about 15% had one in any assay. Unmarked numbers belong to inactive results. Activity calls are given as the source filed them. No stated cut-off is given here; in the data, active means growth inhibition above about 70%; inactive means the rest.
# Key:
# [1] = NCI Yeast Anticancer Drug Screen. Data for the rad52 strain (AID 147);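 further: 0% = growth of vehicle-treated control cultures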; conditions: S. cerevisiae rad52 mutant growth inhibition, hits give high values
# In short: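 Vehicle-treated cultures served as the reference for growth inhibition of compound-exposed yeast bearing a DNA repair mutation.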
# [2] = NCI Yeast Anticancer Drug Screen. Data for the wt1 strain (AID 149);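 further: 0% = growth of vehicle-treated wt1 cultures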; conditions: S. cerevisiae wt1 strain (SPY 50644) growth inhibition, hits give high values
# In short: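 wt1 yeast, compound-treated; % growth inhibition vs vehicle control.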
# [3] = NCI Yeast Anticancer Drug Screen. Data for the rad50EPP+ strain (AID 151);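 further: 0% = growth of vehicle-treated control cultures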; conditions: S. cerevisiae rad50 mutant strain, hits give high values
# In short: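 In this screen, rad50EPP+ yeast were exposed to compounds. Growth inhibition was scored against vehicle-treated controls.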
# [4] = NCI Yeast Anticancer Drug Screen. Data for the mgt1 strain (AID 153); conditions: S. cerevisiae mgt1 mutant growth inhibition, hits give high values
# In short: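 mgt1 strain exposed; growth vs vehicle control recorded as inhibition.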
# [5] = NCI Yeast Anticancer Drug Screen. Data for the rad50 strain (AID 155);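 further: 0% = growth of vehicle-only cultures of the same strain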; conditions: S. cerevisiae rad50 strain growth inhibition, hits give high values
# In short: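 Genetically altered yeast (DNA repair pathway); compound treatment; growth inhibition vs vehicle ctrl.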
# [6] = NCI Yeast Anticancer Drug Screen. Data for the mec2-1 strain (AID 157); conditions: S. cerevisiae mec2-1 strain, hits give high values
# In short: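 Vehicle-treated cultures served as reference for growth inhibition of compound-exposed mec2-1 yeast.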
# [7] = NCI Yeast Anticancer Drug Screen. Data for the sgs1 mgt1 strain (AID 161);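 further: 0% = growth of cultures given vehicle only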; conditions: S. cerevisiae sgs1 mgt1 strain, hits give high values
# In short: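 Mutant yeast exposed to compound; growth scored against vehicle-only wells.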
# [8] = NCI Yeast Anticancer Drug Screen. Data for the CLN2oe strain (AID 163);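 further: 0% = growth of vehicle-only control cultures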; conditions: S. cerevisiae CLN2oe strain, hits give high values
# In short: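 Inhibition relative to vehicle-treated yeast is reported. Cells: strain with genetic alteration in cell-cycle control, grown with compound.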
# [9] = NCI Yeast Anticancer Drug Screen. Data for the cln2 rad14 strain (AID 165);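 further: 0% = growth equal to vehicle treated cultures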; conditions: S. cerevisiae cln2 rad14 strain, hits give high values
# In short: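 Each compound was tested on cln2 rad14 yeast. Inhibition of growth was calculated against vehicle-exposed controls.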
# [10] = NCI Yeast Anticancer Drug Screen. Data for the bub3 strain (AID 167); conditions: S. cerevisiae bub3 mutant strain, hits give high values
# In short: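 Yeast carrying a defined mutation is treated with each compound, and growth is compared with that of vehicle-exposed cells to give inhibition.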
# [11] = NCI Yeast Anticancer Drug Screen. Data for the wt2 strain (AID 169);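 further: 0% = growth of vehicle-treated yeast cultures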; conditions: S. cerevisiae wt2 strain growth inhibition, hits give high values
# In short: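 Inhibition of yeast growth was determined after compound treatment, normalised to controls receiving only vehicle.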
# [12] = NCI Yeast Anticancer Drug Screen. Data for the mlh1 strain (AID 171);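 further: 0% = growth of vehicle-treated control cultures of the same strain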; conditions: S. cerevisiae mlh1 strain growth inhibition, hits give high values
# In short: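 Vehicle-normalised growth inhibition of a repair- or checkpoint-altered yeast strain following compound treatment.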
# [13] = NCI Yeast Anticancer Drug Screen. Data for the sgs1 strain (AID 173);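 further: 0% = growth of vehicle-only control cultures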; conditions: S. cerevisiae sgs1 mutant, hits give high values
# In short: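 Screen format: yeast with repair or checkpoint alterations, compound exposure, growth read relative to vehicle.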
# [14] = NCI Yeast Anticancer Drug Screen. Data for the mlh1 rad18 strain (AID 175); conditions: S. cerevisiae mlh1 rad18 strain growth inhibition, hits give high values
# In short: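 Vehicle-treated cultures served as the reference for growth inhibition in a yeast strain carrying DNA damage repair alterations exposed to each compound.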
# [15] = NCI Yeast Anticancer Drug Screen. Data for the rad18 strain (AID 177); conditions: S. cerevisiae rad18 mutant growth inhibition, hits give high values
# In short: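 Test articles were incubated with altered yeast defective in DNA damage repair. Results are given as inhibition of growth versus vehicle.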
# [16] = NCI Yeast Anticancer Drug Screen. Data for the rad14 strain (AID 159);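 further: 0% = growth of vehicle-treated control cultures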; conditions: S. cerevisiae rad14 strain growth inhibition, hits give high values
# In short: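 Test compounds were applied to a repair-deficient yeast strain. Its growth was then compared with that of cultures given vehicle alone, and inhibition was expressed relative to those controls.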
# [17] = at 5.0 µM (retest, dose inferred, filed as 0.5)
# [18] = at 50.0 µM (retest, dose inferred, filed as 5.0)
smiles,measurement,setting,value
CC(=O)[C@]1(O)Cc2c(O)c3c(c(O)c2[C@@H](OC2CC(N)C(O)C(C)O2)C1)C(=O)c1c(OCc2ccccc2)cccc1C3=O (some centres not stated),growth inhibition,[1]; at 1.2 µM,21%
same,growth inhibition,[1]; at 3.7 µM,40%
same,growth inhibition,[1]; at 11.0 µM,59%
same,growth inhibition,[1]; at 33.0 µM,79% (active)
same,growth inhibition,[1]; at 100.0 µM,94% (active)
same,growth inhibition,[2]; at 1.2 µM,-9%
same,growth inhibition,[2]; at 3.7 µM,-4%
same,growth inhibition,[2]; at 11.0 µM,5%
same,growth inhibition,[2]; at 33.0 µM,-4%
same,growth inhibition,[2]; at 100.0 µM,7%
same,growth inhibition,[3]; at 1.2 µM,18%
same,growth inhibition,[3]; at 3.7 µM,21%
same,growth inhibition,[3]; at 11.0 µM,28%
same,growth inhibition,[3]; at 33.0 µM,46%
same,growth inhibition,[3]; at 100.0 µM,65%
same,growth inhibition,[4]; at 1.2 µM,-2%
same,growth inhibition,[4]; at 3.7 µM,8%
same,growth inhibition,[4]; at 11.0 µM,5%
same,growth inhibition,[4]; at 33.0 µM,14%
same,growth inhibition,[4]; at 100.0 µM,43%
same,growth inhibition,[5]; at 1.2 µM,14%
same,growth inhibition,[5]; at 3.7 µM,24%
same,growth inhibition,[5]; [17],9%
same,growth inhibition,[5]; at 11.0 µM,44%
same,growth inhibition,[5]; at 33.0 µM,71% (active)
same,growth inhibition,[5]; [18],83% (active)
same,growth inhibition,[5]; at 50.0 µM,72.8% (active)
same,growth inhibition,[5]; at 100.0 µM,92% (active)
same,growth inhibition,[6]; at 1.2 µM,4%
same,growth inhibition,[6]; at 3.7 µM,-10%
same,growth inhibition,[6]; [17],-9%
same,growth inhibition,[6]; at 11.0 µM,-1%
same,growth inhibition,[6]; at 33.0 µM,2%
same,growth inhibition,[6]; [18],24%
same,growth inhibition,[6]; at 50.0 µM,12.4%
same,growth inhibition,[6]; at 100.0 µM,28%
same,growth inhibition,[7]; [17],11%
same,growth inhibition,[7]; [18],46%
same,growth inhibition,[7]; at 50.0 µM,9.95%
same,growth inhibition,[8]; at 1.2 µM,5%
same,growth inhibition,[8]; at 3.7 µM,16%
same,growth inhibition,[8]; at 11.0 µM,27%
same,growth inhibition,[8]; at 33.0 µM,30%
same,growth inhibition,[8]; at 100.0 µM,31%
same,growth inhibition,[9]; [17],4%
same,growth inhibition,[9]; [18],35%
same,growth inhibition,[9]; at 50.0 µM,-1.65%
same,growth inhibition,[10]; at 1.2 µM,-2%
same,growth inhibition,[10]; at 3.7 µM,1%
same,growth inhibition,[10]; [17],10%
same,growth inhibition,[10]; at 11.0 µM,5%
same,growth inhibition,[10]; at 33.0 µM,18%
same,growth inhibition,[10]; [18],36%
same,growth inhibition,[10]; at 50.0 µM,17.4%
same,growth inhibition,[10]; at 100.0 µM,33%
same,growth inhibition,[11]; at 1.2 µM,-69%
same,growth inhibition,[11]; at 3.7 µM,-65%
same,growth inhibition,[11]; at 11.0 µM,-53%
same,growth inhibition,[11]; at 33.0 µM,-16%
same,growth inhibition,[11]; at 100.0 µM,92% (active)
same,growth inhibition,[12]; at 1.2 µM,-2%
same,growth inhibition,[12]; at 3.7 µM,-1%
same,growth inhibition,[12]; at 11.0 µM,6%
same,growth inhibition,[12]; at 33.0 µM,23%
same,growth inhibition,[12]; at 100.0 µM,61%
same,growth inhibition,[13]; at 1.2 µM,8%
same,growth inhibition,[13]; at 3.7 µM,4%
same,growth inhibition,[13]; at 11.0 µM,22%
same,growth inhibition,[13]; at 33.0 µM,19%
same,growth inhibition,[13]; at 100.0 µM,53%
same,growth inhibition,[14]; [17],-4%
same,growth inhibition,[14]; [18],46%
same,growth inhibition,[15]; at 1.2 µM,2%
same,growth inhibition,[15]; at 3.7 µM,7%
same,growth inhibition,[15]; at 11.0 µM,9%
same,growth inhibition,[15]; at 33.0 µM,20%
same,growth inhibition,[15]; at 100.0 µM,55%
O=C(/C=C/c1cccc2ccccc12)c1ccc(Cl)cc1,growth inhibition,[1]; at 1.2 µM,7%
same,growth inhibition,[1]; at 3.7 µM,7%
same,growth inhibition,[1]; at 11.0 µM,7%
same,growth inhibition,[1]; at 33.0 µM,-4%
same,growth inhibition,[1]; at 100.0 µM,-13%
same,growth inhibition,[2]; at 1.2 µM,-30%
same,growth inhibition,[2]; at 3.7 µM,-19%
same,growth inhibition,[2]; at 11.0 µM,-28%
same,growth inhibition,[2]; at 33.0 µM,-34%
same,growth inhibition,[2]; at 100.0 µM,-45%
same,growth inhibition,[3]; at 1.2 µM,-3%
same,growth inhibition,[3]; at 3.7 µM,4%
same,growth inhibition,[3]; at 11.0 µM,9%
same,growth inhibition,[3]; at 33.0 µM,0%
same,growth inhibition,[3]; at 100.0 µM,-12%
same,growth inhibition,[4]; at 1.2 µM,13%
same,growth inhibition,[4]; at 3.7 µM,11%
same,growth inhibition,[4]; at 11.0 µM,7%
same,growth inhibition,[4]; at 33.0 µM,8%
same,growth inhibition,[4]; at 100.0 µM,-5%
same,growth inhibition,[5]; at 1.2 µM,24%
same,growth inhibition,[5]; at 3.7 µM,27%
same,growth inhibition,[5]; [17],37%
same,growth inhibition,[5]; at 11.0 µM,24%
same,growth inhibition,[5]; at 33.0 µM,13%
same,growth inhibition,[5]; [18],98% (active)
same,growth inhibition,[5]; at 50.0 µM,83.5% (active)
same,growth inhibition,[5]; at 100.0 µM,13%
same,growth inhibition,[6]; at 1.2 µM,11%
same,growth inhibition,[6]; at 3.7 µM,14%
same,growth inhibition,[6]; [17],67%
same,growth inhibition,[6]; at 11.0 µM,-2%
same,growth inhibition,[6]; at 33.0 µM,-6%
same,growth inhibition,[6]; [18],99% (active)
same,growth inhibition,[6]; at 50.0 µM,74.6% (active)
same,growth inhibition,[6]; at 100.0 µM,-12%
same,growth inhibition,[16]; at 1.2 µM,-28%
same,growth inhibition,[16]; at 3.7 µM,-23%
same,growth inhibition,[16]; at 11.0 µM,-30%
same,growth inhibition,[16]; at 33.0 µM,-38%
same,growth inhibition,[16]; at 100.0 µM,-35%
same,growth inhibition,[7]; [17],-3%
same,growth inhibition,[7]; [18],42%
same,growth inhibition,[8]; at 1.2 µM,5%
same,growth inhibition,[8]; at 3.7 µM,4%
same,growth inhibition,[8]; at 11.0 µM,-27%
same,growth inhibition,[8]; at 33.0 µM,-35%
same,growth inhibition,[8]; at 100.0 µM,-43%
same,growth inhibition,[9]; [17],28%
same,growth inhibition,[9]; [18],-7%
same,growth inhibition,[10]; at 1.2 µM,6%
same,growth inhibition,[10]; at 3.7 µM,11%
same,growth inhibition,[10]; [17],2%
same,growth inhibition,[10]; at 11.0 µM,9%
same,growth inhibition,[10]; at 33.0 µM,7%
same,growth inhibition,[10]; [18],17%
same,growth inhibition,[10]; at 100.0 µM,-6%
same,growth inhibition,[11]; at 1.2 µM,-25%
same,growth inhibition,[11]; at 3.7 µM,-19%
same,growth inhibition,[11]; at 11.0 µM,-28%
same,growth inhibition,[11]; at 33.0 µM,-33%
same,growth inhibition,[11]; at 100.0 µM,-33%
same,growth inhibition,[12]; at 1.2 µM,-33%
same,growth inhibition,[12]; at 3.7 µM,-24%
same,growth inhibition,[12]; at 11.0 µM,-34%
same,growth inhibition,[12]; at 33.0 µM,-46%
same,growth inhibition,[12]; at 100.0 µM,-49%
same,growth inhibition,[14]; [17],35%
same,growth inhibition,[14]; [18],99% (active)
same,growth inhibition,[14]; at 50.0 µM,80.4% (active)
same,growth inhibition,[15]; at 1.2 µM,3%
same,growth inhibition,[15]; at 3.7 µM,9%
same,growth inhibition,[15]; at 11.0 µM,5%
same,growth inhibition,[15]; at 33.0 µM,13%
same,growth inhibition,[15]; at 100.0 µM,14%
